This is an account of results in PubChem BioAssay (NCATS).

Inconclusive results are not listed. Calls of active or inactive are those of the source. Unless noted, calls come from the whole dose curve; as a rule, active = well fitted curve in the direction sought with a large enough effect; inconclusive = small, poorly fitted or top-dose-only effect, or another doubt; inactive = no such curve, though single readings can be large; an effect the other way counts as inactive or inconclusive.

Experiment [1] can be described thus: qHTS of Trypanosoma Brucei Inhibitors: LOPAC Validation (AID 624147). Note: 0% is about no effect. The procedure, abridged:
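Assay buffer: 50 mM TEA pH 7.2, 100 mM KCl, 10 mM MgCl2, 0.05% BSA, 0.01% Tween-20. Pyruvate kinase from T. brucei plus substrate met compound, then ADP (130 uM final). Luminescence was read post 45 min RT.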
A general note: Quantitative high-throughput screening tests each substance at several concentrations.

The target in experiment [2] is Glucagon-like peptide 1 receptor (Homo sapiens) (UniProt P43220). The experiment in a line: qHTS of GLP-1 Receptor Agonists: LOPAC Validation (AID 624148).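 Note: luminescence from a luciferase reporter switched on by cAMP; 0% is about no effect; higher luminescence signal means agonism.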 The source says: The overall goal of this project was to develop a novel assay for discovering small molecule ligands for class B1 G protein-coupled receptors (GPCRs). Very few agonists (or inverse agonists) with generally weak activity for this entire group of physiologically important receptors are known to date. To establish proof-of-principle that this critical bottleneck can be overcome with a suitable screening approach, our studies focused on the class B1 receptor for glucagon-like peptide-1 (GLP-1R), a potential therapeutic target for diabetes and neurodegenerative disease.
Glucagon-like peptide 1 receptor (Homo sapiens), sequence (P43220 whole entry, looked up): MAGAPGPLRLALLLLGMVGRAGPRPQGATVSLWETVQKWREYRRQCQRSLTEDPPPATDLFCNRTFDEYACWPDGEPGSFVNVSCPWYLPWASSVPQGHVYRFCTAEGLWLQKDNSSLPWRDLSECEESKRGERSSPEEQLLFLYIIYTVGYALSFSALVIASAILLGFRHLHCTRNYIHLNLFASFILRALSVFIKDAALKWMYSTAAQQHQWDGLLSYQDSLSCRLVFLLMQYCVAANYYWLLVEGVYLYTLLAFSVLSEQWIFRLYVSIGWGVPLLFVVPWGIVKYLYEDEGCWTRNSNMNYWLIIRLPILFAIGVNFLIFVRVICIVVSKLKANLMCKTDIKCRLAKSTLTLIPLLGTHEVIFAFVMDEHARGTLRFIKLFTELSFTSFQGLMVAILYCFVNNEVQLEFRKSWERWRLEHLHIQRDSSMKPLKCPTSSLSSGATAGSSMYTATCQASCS
The assay was developed in a "mix and measure" format using a cell-based functional readout. Toward this goal, stably transfected HEK293 cell clones were established that co-express (i) a cAMP-responsive luciferase reporter gene, and (ii) GLP-1Rs that upon ligand interaction either stimulate (agonists) or inhibit (inverse agonists) luciferase activity. In different cell lines to be used for screening, expressed GLP-1Rs are specifically optimized for high sensitivity detection of either weak agonists (hypersensitive receptor) or inverse agonists (constitutively active receptor mutant). In addition, control cell lines were developed that express either the cAMP-responsive reporter gene without recombinant GLP-1Rs (enabling initial exclusion of GLP-1R independent effects of candidate probes), or the reporter gene together with wild type GLP-1Rs (for confirmation of probe activity at this receptor), or the reporter gene in combination with the constitutively active orphan receptor GPR119 (enabling initial exclusion of GLP-1R independent inhibitory effects of candidate inverse agonists).
To that end, this assay was optimized for 1536-well format and screened against the MLSMR.
NIH Molecular Libraries Probe Production Network [MLPCN]
NIH Chemical Genomics Center [NCGC]
PI Name: Martin Beinborn, Tufts Medical Center
In a white solid 1536-well plate, 6 uL of cells are dispensed in DMEM without phenol red, 10% Nu serum, and 1% pen-strep medium. The plates are then incubated for 12 hours at 37 deg C at 5% CO2 before 23 nL of compounds are added. After a 4-6 hr incubation at37 deg C and 5% CO2, 3 uL of detection reagent are added and after a 12 min incubation at RT, a luminescent read is obtained on the ViewLux.

Experiment [3] in a line: qHTS of Nrf2 Activators: LOPAC Validation (AID 624149). Note: 0% is about no effect. In a few lines:
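AREc32_Fluc cells, 1000/well, OPTI-MEM + 5% FBS, o/n 37 deg C 5% CO2; compound pin-transfer, 24 hr 37 deg C; Steady-Glo 30 min RT, luminescence read.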

A short description of experiment [4]: HTS Assay for Allosteric Antagonists of the Human D2 Dopamine Receptor: Hit Validation in HTRF (AID 624455). Note: potency is the fitted concentration of half-maximal effect. The procedure, abridged:
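HTRF read-out; cells stably expressing D1 receptor; hits scored for inhibition of D1-mediated response. Primary screen: calcium flux, force-coupled inducible Hek293 Trex D2 line, antagonism vs EC80 dopamine.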
Background: In TR-FRET formats the signal depends on donor and acceptor labels being close together.

A short description of experiment [5]: Cytotoxicity counterscreen for NFkB agonists and antagonists (AID 624476).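 Note: cells exposed to compound for 48 hours; % is set by controls: 0 for no effect and ±100 for the full control effect.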
Experiment [6] in a line: qHTS Assay for Identification of Small Molecule Agonists for NFkB Signaling Pathway. (AID 624478).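 Note: compounds tested together with TNF alpha at its EC50 of 10 pM; 0% is about no effect.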 As for the experimental part: The TNF alpha/NFkB signaling pathway was assayed in NFkB-bla cells (Invitrogen), a ME-180 cervical carcinoma line containing a stably integrated beta-lactamase reporter gene controlled by a NFkB response element. This reporter is induced by TNF alpha at 10 pM EC50 and inhibited by the proteosome inhibitor MG-132 at approximately 100 nM IC50. The assay was screened at the EC50 of TNF alpha activation to identify activators of TNF alpha/NFkB signaling
Cells were trypsinized, washed in assay medium (AM, OPTI MEM with 0.5% fetal bovine serum, 0.1 mM nonessential amino acids, 1 mM sodium pyruvate, 10mM HEPES pH 7.3, 100U/ml penicillin, and 100 ug/ml streptomycin) and plated at 1000 cells/5 uL/well into black clear-bottom 1536 well plates. After an overnight incubation at 37 C and 5% CO2, 23 nL of compound were delivered by a pin tool, 1 uL of TNF alpha (10 pM final concentration in AM) was added and plates were incubated at 37 C for 5 hrs. One uL of LiveBLAzerTM detector mix (Invitrogen) was added, the plates incubated at room temperature for 2 hrs, and fluorescence intensity at 460 and 530 nm emission was measured at 405 nm excitation by an Envision (Perkin Elmer).

Experiment [7] in a line: qHTS Assay for Identification of Small Molecule Antagonists for NFkB Signaling Pathway. (AID 624479; calls by dose curve;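 note: pathway stimulated with TNF alpha; % is set by controls: 0 for no effect and ±100 for the full control effect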).
A short description of experiment [8]: Cell Proliferation Assay against the TMD8 Cell Line (AID 651645).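 Note: cells exposed to compound for 48 h before reading.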 Particulars: TMD8 DLBCL cell line proliferation/viability; at 46.1 µM (top of the series). In a few lines:
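Viability by CellTiter-Glo after 48 h compound exposure of 500 log-phase TMD8 cells per well (RPMI, 5% FBS). Percent activity scaled between DMSO (100%) and 9.2 uM final bortezomib (0%).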

Experiment [9] can be described thus: Cell Proliferation Assay against the HBL1 Cell Line (AID 651646).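 Note: cells exposed to compound for 48 h before reading.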 Particulars: HBL1 DLBCL cells; at 46.1 µM (top of the series). In a few lines:
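CellTiter-Glo luminescence after 48 h compound exposure at 37C gives percent activity, with DMSO as 100% and 9.2 uM bortezomib final as 0%. Cells: 500 log-phase HBL1 per well, RPMI plus 5% FBS.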

A short description of experiment [10]: Cell Proliferation Assay against the TMD8 Cell Line (Caspase readout at 16 hrs) (AID 651712).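 Note: 0% = DMSO and 100% = 9.2 µM bortezomib caspase activation.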 The source says: One class of targeted therapeutics showing early clinical success in killing of ABC DLBCL lines are small molecule inhibitors of the Bruton tyrosine kinase (BTK) 11. Thus, we chose to investigate what additional compounds, if any, would synergize with the BTK inhibitor Ibrutinib (PCI-32765).
Prior to any combination assays, using an NCATS developed oncology compound library called the Mechanism of Interrogation Plate (MIPE), two well studied ABC DLBCL lines (TMD8 and HBL1) were screened using a cell viability assay (CellTiterGlo) and a 12-point titration series for each single agent. These initial experiments offered insight into the concentration range that offered the best coverage of activity and non-activity to assure relevant data is generated. […]
A total of 500 log growing TMD8 cells are seeded per well in 5 uL of a RPMI with glutamine (or Glutamax), without phenol red plus 5% FBS and 1X Pen/Strep into 1536 -solid white high base tissue culture treated Greiner One Bio Plates (789173-F) using a multidrop combi dispenser and a small sterile cassette. […] The plates are then spun at 1000 rpms to remove bubbles and incubated for 15 minutes at room temperature before read on a ViewLux using a luminescent filter with a 10 second exposure. The relative luciferase units are used to calculated percent activity using DMSO as 0% and Bortezomib as 100%.

Regarding `O=C(O)c1nn(Cc2ccc(Cl)cc2Cl)c2ccccc12`, the outcome in [1], in experiment [2], in [3], in experiment [5], in experiment [6] and in [7] was inactive. In addition, the call in experiment [10] was inactive. For the same compound, the Potency result in experiment [4] was “inactive”. Besides, the viability (% of control) in [8] turned out to be 107%. Moreover, in experiment [9], the viability, percent of control is 112%.
On to `COc1ccc(C(=O)N2CCCC2=O)cc1`, for which the compound was called inactive in experiment [2] and in experiment [3]. Also, the Potency result in experiment [4] was “inactive”.
`NC(=O)CN1CCCC1=O`: the outcome in experiment [1], in [2] and in experiment [3] was inactive. Also, the Potency entry in experiment [4] was “inactive”.
Turning to `CN1C[C@H](C(=O)N[C@]2(C)O[C@@]3(O)[C@@H]4CCCN4C(=O)[C@H](Cc4ccccc4)N3C2=O)C[C@@H]2c3cccc4[nH]cc(c34)C[C@H]21`, the Potency in [4] is 82 nM (active).
For `COC(=O)C1=CCCN(C)C1`, the outcome in experiment [1], in [2] and in [3] was inactive. The Potency entry in [4] was “inactive”.
